The full ranking holds about 18,000 sequences; the median of “TetR repression strength (sort-seq, GFP reporter)” is about 0.23, and the highest 2% start at about 0.68. This excerpt belongs to a sample that is enriched for the highest values.

TetR (class B, Tn10), sequence (P04483 whole entry): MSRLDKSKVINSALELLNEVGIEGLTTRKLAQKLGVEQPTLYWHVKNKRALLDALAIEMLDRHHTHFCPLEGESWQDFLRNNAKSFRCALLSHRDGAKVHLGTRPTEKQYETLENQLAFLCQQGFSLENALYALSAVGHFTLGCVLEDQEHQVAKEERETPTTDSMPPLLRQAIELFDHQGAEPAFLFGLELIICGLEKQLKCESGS

This test has as its target TetR (class B, Tn10) (UniProt P04483). As to the kind of experiment: TetR repression strength (sort-seq, GFP reporter) (relative to tetO2 = 1); higher = stronger repression. The note with it: E. coli. Summed up:
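Repression strength is the top bin index plus one minus the read-weighted mean bin, relative to the unaltered operator's value. A low-copy library in E. coli SIG10-MAX randomized eight operator positions between a constitutive promoter and sfGFP, with TetR expressed constitutively; cells grew 5 h at 37 °C in LB with 50 µg/mL chloramphenicol and 10^6 were FACS-sorted into 13 bins that were each Illumina-sequenced. Three independent transformations were averaged, keeping only members with ≥30 reads in all replicates and CV ≤0.5.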
Regarding TCCCGTAGAGTCGATGAGA, the TetR repression strength was determined as 0.715. To TCCCCGGCAGTGGTGGAGA belongs 0.25; to TCCCGTCAAGTGCCGGAGA, 0.325; to TCCCGTCGAGTTAGTGAGA, 0.366.

TCCCTTCAAGTGCCCGAGA yielded a TetR repression strength of 0.415. Turning to TCCCACAAAGTGGCGGAGA, the TetR repression strength was found to be 0.306. In turn, TCCCCGGCAGTCTGCGAGA returned a TetR repression strength of 0.266. In the case of TCCCTTCGAGTGATTGAGA it was 0.73; in that of TCCCCGAGAGTCCTAGAGA, 0.235; in that of TCCCGTGTAGTAGGAGAGA, 0.17. In the case of TCCCTTAAAGTACTCGAGA it was 1.16. To TCCCTATGAGTTTAAGAGA belongs 1.03; to TCCCAATAAGTACGCGAGA, 0.348; to TCCCACCCAGTAGTGGAGA, 0.211. The sequence TCCCTATTAGTTGGGGAGA gave a TetR repression strength of 0.483. To TCCCTGCCAGTTCATGAGA belongs 0.0931. In the case of TCCCCGAGAGTGTGTGAGA it was 0.248; in that of TCCCTTGGAGTAGGGGAGA, 0.274. To TCCCTCTAAGTGTCCGAGA belongs 0.512; to TCCCTATAAGTCCTCGAGA, 0.529.

For TCCCTACAAGTGGAAGAGA, the TetR repression strength was found to be 1.21. Consider TCCCATGGAGTACTGGAGA, for which the TetR repression strength is 0.0311. To TCCCTCGGAGTGGGTGAGA belongs 0.988; to TCCCTATCAGTTACGGAGA, 0.484. TCCCCTCAAGTTGGCGAGA came in with a TetR repression strength of 0.113.

TCCCCACCAGTGGCGGAGA displayed a TetR repression strength of 0.231. To TCCCGCTGAGTAATGGAGA belongs 0.218. In the case of TCCCCACAAGTTCGGGAGA it was 0.0657; in that of TCCCGTAAAGTTCATGAGA, 1.21. In the case of TCCCAACCAGTTTTAGAGA it was 0.399; in that of TCCCCTATAGTGATAGAGA, 0.982. Take TCCCTTGAAGTCAGTGAGA: the TetR repression strength is 0.236.

TCCCGGCCAGTCTGCGAGA returned a TetR repression strength of 0.967.

For TCCCTTAAAGTCTAAGAGA, the TetR repression strength came out at 0.539. To TCCCTCTTAGTTTGCGAGA belongs 0.796. To TCCCGTTCAGTACGCGAGA belongs 0.912; to TCCCTCGTAGTGGATGAGA, 0.206; to TCCCTGAGAGTTGGTGAGA, 0.164. To TCCCCGCGAGTTGTAGAGA belongs 0.0957. TCCCTATGAGTTCGAGAGA: the TetR repression strength is 0.195. The sequence TCCCGTTAAGTCTTGGAGA yielded a TetR repression strength of 0.302.

The sequence TCCCTTTCAGTGACTGAGA registered a TetR repression strength of 0.435. In the case of TCCCATGGAGTGTTAGAGA it was 0.246; in that of TCCCGGTAAGTCAAGGAGA, 0.397.

TCCCGATGAGTTGCTGAGA gave a TetR repression strength of 0.124. In the case of TCCCGGGCAGTACACGAGA it was 0.318; in that of TCCCGGACAGTTTGGGAGA, 0.473; in that of TCCCACGTAGTCAATGAGA, 0.157. In the case of TCCCTTATAGTAGGCGAGA, the TetR repression strength worked out at 0.0601. In the case of TCCCTATCAGTGACGGAGA it was 0.472; in that of TCCCTACTAGTTACAGAGA, 0.0592; in that of TCCCGCATAGTACCTGAGA, 0.562. To TCCCCCTCAGTTGATGAGA belongs 0.262. In the case of TCCCGTTCAGTAGGCGAGA it was 0.261; in that of TCCCTAACAGTGGTAGAGA, 0.415; in that of TCCCCTGCAGTGGCTGAGA, 0.205.

TCCCGATCAGTGACCGAGA came in with a TetR repression strength of 0.715. For TCCCACATAGTCTTTGAGA, the TetR repression strength is 0.244. In the case of TCCCTTTTAGTATACGAGA it was 0.242. To TCCCGCAAAGTGAATGAGA belongs 0.207; to TCCCGGCAAGTTTTTGAGA, 0.238. In the case of TCCCTATCAGTACCTGAGA it was 0.867; in that of TCCCCAATAGTAGATGAGA, 0.672; in that of TCCCGAAGAGTGCTCGAGA, 0.813. TCCCGGCTAGTAGCAGAGA returned a TetR repression strength of 0.0201.

TCCCACATAGTATGTGAGA registered a TetR repression strength of 1.23. To TCCCTGTGAGTCGTTGAGA belongs 0.443; to TCCCTGTTAGTTGTAGAGA, 0.271; to TCCCAGCGAGTCCAGGAGA, 0.27.

As for TCCCCTTTAGTTCGGGAGA, the TetR repression strength is 0.339. To TCCCTGGCAGTAGGGGAGA belongs 0.185; to TCCCCGCAAGTTGTTGAGA, 0.198. To TCCCGCTAAGTGCTAGAGA belongs 0.36.

Regarding TCCCTATCAGTTGAAGAGA, the TetR repression strength came to 0.55. Regarding TCCCTTTTAGTGTATGAGA, the TetR repression strength is 0.271. To TCCCCATGAGTCGTCGAGA belongs 0.214; to TCCCCGAAAGTGGCCGAGA, 0.0544.

For TCCCGTATAGTCGGGGAGA, the TetR repression strength amounted to 0.216. In the case of TCCCTTGGAGTGATAGAGA it was 0.384. To TCCCTAGTAGTGGCTGAGA belongs 0.905; to TCCCTTTGAGTGGACGAGA, 0.246; to TCCCCCATAGTCGGCGAGA, 0.134. TCCCACCAAGTGGGTGAGA registered a TetR repression strength of 0.139. In the case of TCCCTCAGAGTTGGTGAGA it was 1.2; in that of TCCCTATCAGTGGTAGAGA, 1.01. To TCCCCTCGAGTCTGAGAGA belongs 0.89. To TCCCGTGGAGTGTTGGAGA belongs 0.325; to TCCCGGTGAGTGAACGAGA, 0.819; to TCCCATTTAGTCTGTGAGA, 0.192. TCCCACCCAGTATCAGAGA gave a TetR repression strength of 0.2. Regarding TCCCGTCCAGTGCTGGAGA, the TetR repression strength came to 0.212.

Regarding TCCCGGTTAGTTCGAGAGA, the TetR repression strength is 0.0821. Regarding TCCCGGGTAGTCTGAGAGA, the TetR repression strength stood at 0.147. In the case of TCCCGTCTAGTAGTGGAGA it was 0.468. TCCCGAGTAGTAGGGGAGA gave a TetR repression strength of 0.0701. In the case of TCCCCCTGAGTCATTGAGA it was 0.526. As for TCCCGTTAAGTCGCGGAGA, the TetR repression strength amounted to 0.391. In the case of TCCCGGGAAGTAGGCGAGA it was 0.849; in that of TCCCTTTCAGTGTTAGAGA, 0.459; in that of TCCCTCCCAGTCTAGGAGA, 0.263. TCCCCTTCAGTGGAGGAGA yielded a TetR repression strength of 0.65. To TCCCTAAAAGTGGGAGAGA belongs 0.203. Consider TCCCTATCAGTCAATGAGA, for which the TetR repression strength is 0.625. The sequence TCCCACTTAGTTGCTGAGA registered a TetR repression strength of 0.19. TCCCCAGCAGTGAGGGAGA showed a TetR repression strength of 0.0743. In the case of TCCCCGTGAGTTGGAGAGA it was 0.319. In the case of TCCCTCTCAGTGCTTGAGA it was 0.661. To TCCCATTCAGTCTTTGAGA belongs 0.228.
